# Results from PubChem BioAssay.
# Experiment: RPMI8226 myeloma cell viability, profiling panel, resazurin fluorescence, basal, 24 h, PK04 Diversity Set (AID 1180);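 further: RPMI8826 multiple myeloma cell line at 5000 cells per well; test concentration not given here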
# Conditions: higher = more signal
row,SMILES,z-score
1,COCCOC(=O)N1C(=O)[C@@]2(c3cc(C#CCCO)ccc31)[C@H](C(=O)N1CCN(c3ncccn3)CC1)[C@H]1C(=O)O[C@H](c3ccccc3)[C@H](c3ccccc3)N1[C@@H]2c1ccc(OCCO)cc1,0.555
2,CC[C@@H](O[Si](C#C[Si](C(C)C)(C(C)C)C(C)C)(C(C)C)C(C)C)c1cn(Cc2cccc(Cl)c2)nn1,0.961
3,COCCOC(=O)N1C(=O)[C@@]2(c3cc(C#CCC(C(=O)OC)C(=O)OC)ccc31)[C@H](c1ccc(O)cc1)N1[C@H](c3ccccc3)[C@H](c3ccccc3)OC(=O)[C@H]1[C@@H]2C(=O)N1CCc2cc(OC)c(OC)cc2C1,-0.92
4,Cc1ccc(S[C@]2(C(=O)NCCN3CCOCC3)CC(=O)N(C(C)C)[C@@H]2c2ccc(CO)cc2I)cc1,-1.83
5,CC(C)c1ccc(NN2C(C(O)c3ccccc3)C=CC3C(=O)N(c4ccccc4)C(=O)C32)cc1 (configuration not stated),0.039
6,CC(C)C(=C=CC[C@H](O)c1cccc(OCCO)c1)C[C@H](O)c1ccccn1,0.681
7,COCCOC(=O)N1C(=O)[C@@]2(c3cc(C#CCNC(N)=O)ccc31)[C@H](c1ccc(O)cc1)N1[C@H](c3ccccc3)[C@H](c3ccccc3)OC(=O)[C@H]1[C@@H]2C(=O)N1CCc2cc(OC)c(OC)cc2C1,-0.242
8,[N-]=[N+]=NCc1ccccc1[C@H]1OC(c2ccc(OCCCO)cc2)=N[C@@]1(Cc1ccccc1N=[N+]=[N-])C(=O)N1CCOCC1,-2.58
9,C=C(CCCC)/C(=C/C[C@@H](OC(C)=O)c1cccc(OCCO)c1)c1cc(C(=O)OC)ccc1OC,0.1
10,C=CCNC(=O)[C@H]1[C@@H]2C(=O)O[C@@H](c3ccccc3)[C@@H](c3ccccc3)N2[C@@H](c2ccc(OCCO)cc2)[C@]12C(=O)N(C(=O)OCCOC)c1ccc(C#CCC(C(=O)OC)C(=O)OC)cc12,-1.31
11,C=CCOC(=O)[C@@H]1[C@H]2C(=O)O[C@H](c3ccccc3)[C@H](c3ccccc3)N2[C@H](c2ccc(OCCOC(=O)[C@@H]3C[C@@H]4C(=O)N[C@@H](CC(C)C)C(=O)N4[C@@H]3c3ccc(O)cc3)cc2)[C@@]12C(=O)Nc1ccc(I)cc12,0.676
12,COC(=O)[C@@]1(Cc2ccc(F)cc2)[C@H]2c3cc(C(=O)N4CCCC4)n(C[C@H](O)CO)c3C[C@H]2CN1C(=O)c1ccccc1,-0.797
13,COc1cc2c(cc1O)C(C)N(Cc1sc3ccccc3c1Cl)CC2 (configuration not stated),-0.0875
14,Cc1ccc(S(=O)(=O)N2[C@@H](c3ccccc3)C(C(=O)O)=CC[C@H]2c2ccc(F)cc2)cc1,-0.858
15,C=C(C(=O)CC[C@@H](OC(=O)c1ccccc1-c1ccccc1C(=O)O)c1ccc(OCCO)cc1)C(C)C,0.488
16,C=CC[C@H](OC(=O)Nc1ccc(SC)cc1)c1ccc(O)c(F)c1,-1.54
17,O=C1c2ccccc2[C@@]2(Cc3ccccc3N(CC(F)(F)F)C2=O)[C@H](c2ccc(CO)cc2)N1Cc1ccccc1,-0.341
18,C#CCN(C(=O)OC(C)(C)C)[C@H](CO)c1ccccc1,-0.336
19,COC(=O)[C@@]1(Cc2ccc(F)cc2)[C@H]2c3cc(C(=O)N4CCCC4)n(CCc4c[nH]c5cc(F)ccc45)c3C[C@H]2CN1C(=O)c1ccccc1,-0.162
20,CC[C@@H]1C=C(C(=O)O)[C@H](c2cccc(Cl)c2)N1S(=O)(=O)c1ccc(C)cc1,-1.89
21,C=CCNC(=O)[C@@H]1[C@H]2C(=O)O[C@H](c3ccccc3)[C@H](c3ccccc3)N2[C@H](c2ccc(OCCO)cc2)[C@@]12C(=O)N(C(=O)OCCOC)c1ccccc12,-0.289
22,COCCCNC(=O)[C@@]1(CCC(=O)OC(C)(C)C)N=C(c2ccc(OCCCO)cc2)O[C@H]1c1ccccc1,0.137
23,CC(C)C[C@@H]1NC(=O)[C@@H]2C[C@H](C(=O)NCCCCCCNC(=O)CS)[C@H](c3ccc(O)cc3)N2C1=O,-0.898
24,C=C(COC)/C(=C/C[C@@H](OC(=O)c1ccncc1)c1ccccc1OCCO)c1cnc2ccccc2c1,0.0353
25,C=C(C(=O)CC[C@H](OC(=O)c1ccccc1-c1ccccc1C(=O)O)c1ccc(OCCO)cc1)C(C)C,0
26,COC(=O)Cn1c(C(=O)N(C)C)cc2c1C[C@H]1CN(C(=O)c3ccccc3)[C@@](Cc3ccccc3)(C(=O)OC)[C@@H]21,1.09
27,COc1cc(Cc2cc3c(c(-c4ccccc4)n2)[Si](C(C)C)(C(C)C)OC3)cc(OC)c1OC,0.542
